According to the supplement of paper PMC12067093, “Discovery and optimisation of a covalent ligand for TRIM25 and its application to targeted protein ubiquitination” (Chemical Science, 2025):
Of roughly 21,000 targets only a part is listed; those with the largest changes were picked by preference.

Compound: CC1Cc2ccccc2N1C(=O)C1CCCN(C1)C(=O)CCl (mixture of isomers) [TRIM25 ligand 11 (diastereomer mixture)]
Assay: probe-labelled cysteine peptide fold change vs DMSO (competition) (log2 fold change); higher = less target engagement (more negative = stronger competition)
Conditions: THP-1, incubation time: 4 h
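Also: competitive chemoproteomic profiling in live THP-1 cells with an iodoacetamide desthiobiotin (IA-DTB) probe, comparing probe-labelled peptide intensities in compound-treated cells against DMSO-treated controls.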

Sequence of UniProt P48449 (P48449 whole entry, looked up): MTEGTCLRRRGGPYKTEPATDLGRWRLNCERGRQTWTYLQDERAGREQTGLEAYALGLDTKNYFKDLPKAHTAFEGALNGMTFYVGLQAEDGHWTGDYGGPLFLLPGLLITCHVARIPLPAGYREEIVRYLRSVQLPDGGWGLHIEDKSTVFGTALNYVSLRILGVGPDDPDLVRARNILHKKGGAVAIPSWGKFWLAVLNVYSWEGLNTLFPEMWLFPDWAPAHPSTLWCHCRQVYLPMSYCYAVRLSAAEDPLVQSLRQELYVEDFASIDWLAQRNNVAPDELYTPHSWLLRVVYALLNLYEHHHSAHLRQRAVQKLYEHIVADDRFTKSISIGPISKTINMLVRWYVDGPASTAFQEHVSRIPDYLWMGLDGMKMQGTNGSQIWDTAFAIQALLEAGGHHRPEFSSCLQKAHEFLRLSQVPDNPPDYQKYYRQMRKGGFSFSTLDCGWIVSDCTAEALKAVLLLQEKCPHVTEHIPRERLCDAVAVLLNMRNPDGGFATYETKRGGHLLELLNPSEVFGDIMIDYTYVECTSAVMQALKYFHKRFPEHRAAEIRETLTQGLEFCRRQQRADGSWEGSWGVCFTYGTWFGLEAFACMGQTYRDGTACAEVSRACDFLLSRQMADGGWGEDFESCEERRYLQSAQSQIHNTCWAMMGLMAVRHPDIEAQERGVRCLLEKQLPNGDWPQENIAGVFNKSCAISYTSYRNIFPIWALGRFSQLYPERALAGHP
Sequence of UniProt Q9UBG0 (Q9UBG0 whole entry, looked up): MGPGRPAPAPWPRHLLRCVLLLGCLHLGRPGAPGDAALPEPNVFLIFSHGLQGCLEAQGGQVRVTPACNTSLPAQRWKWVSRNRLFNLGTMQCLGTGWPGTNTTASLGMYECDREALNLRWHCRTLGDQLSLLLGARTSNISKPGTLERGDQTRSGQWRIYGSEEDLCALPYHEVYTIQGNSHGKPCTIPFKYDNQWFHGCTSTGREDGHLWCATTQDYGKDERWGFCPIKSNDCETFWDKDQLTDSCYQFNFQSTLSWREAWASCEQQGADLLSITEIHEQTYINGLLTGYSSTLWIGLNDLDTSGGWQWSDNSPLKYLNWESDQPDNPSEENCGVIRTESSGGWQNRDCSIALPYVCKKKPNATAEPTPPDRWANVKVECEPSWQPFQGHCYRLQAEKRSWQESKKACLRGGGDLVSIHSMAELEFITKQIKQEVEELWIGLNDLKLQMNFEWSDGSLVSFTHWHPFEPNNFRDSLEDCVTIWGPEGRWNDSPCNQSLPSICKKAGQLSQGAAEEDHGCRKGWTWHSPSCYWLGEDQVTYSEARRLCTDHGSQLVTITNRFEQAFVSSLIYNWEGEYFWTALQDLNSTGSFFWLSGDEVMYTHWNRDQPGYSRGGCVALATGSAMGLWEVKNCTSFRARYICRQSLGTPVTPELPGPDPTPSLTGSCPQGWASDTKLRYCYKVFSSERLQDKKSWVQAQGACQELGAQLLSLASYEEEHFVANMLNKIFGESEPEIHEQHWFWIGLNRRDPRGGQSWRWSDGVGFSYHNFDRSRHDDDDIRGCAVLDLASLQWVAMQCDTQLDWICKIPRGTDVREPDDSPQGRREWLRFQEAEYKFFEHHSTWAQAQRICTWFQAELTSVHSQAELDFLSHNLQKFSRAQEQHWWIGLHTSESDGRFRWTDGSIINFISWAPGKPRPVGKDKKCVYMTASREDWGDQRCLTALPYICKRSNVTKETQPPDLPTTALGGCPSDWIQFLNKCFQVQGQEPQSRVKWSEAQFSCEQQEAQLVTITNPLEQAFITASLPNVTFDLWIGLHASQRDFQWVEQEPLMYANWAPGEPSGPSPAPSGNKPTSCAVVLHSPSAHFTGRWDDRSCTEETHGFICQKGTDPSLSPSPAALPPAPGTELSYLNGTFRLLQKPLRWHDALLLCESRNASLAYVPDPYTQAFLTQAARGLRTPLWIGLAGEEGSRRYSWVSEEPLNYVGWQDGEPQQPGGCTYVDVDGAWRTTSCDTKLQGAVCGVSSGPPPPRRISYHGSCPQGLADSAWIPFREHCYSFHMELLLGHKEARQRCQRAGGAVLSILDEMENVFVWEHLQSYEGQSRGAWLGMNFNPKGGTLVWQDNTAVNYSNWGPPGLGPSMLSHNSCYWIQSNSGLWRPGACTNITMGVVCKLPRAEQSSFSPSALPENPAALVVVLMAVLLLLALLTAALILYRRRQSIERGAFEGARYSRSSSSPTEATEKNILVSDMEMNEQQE
Sequence of UniProt Q9Y6X3 (Q9Y6X3 whole entry, looked up): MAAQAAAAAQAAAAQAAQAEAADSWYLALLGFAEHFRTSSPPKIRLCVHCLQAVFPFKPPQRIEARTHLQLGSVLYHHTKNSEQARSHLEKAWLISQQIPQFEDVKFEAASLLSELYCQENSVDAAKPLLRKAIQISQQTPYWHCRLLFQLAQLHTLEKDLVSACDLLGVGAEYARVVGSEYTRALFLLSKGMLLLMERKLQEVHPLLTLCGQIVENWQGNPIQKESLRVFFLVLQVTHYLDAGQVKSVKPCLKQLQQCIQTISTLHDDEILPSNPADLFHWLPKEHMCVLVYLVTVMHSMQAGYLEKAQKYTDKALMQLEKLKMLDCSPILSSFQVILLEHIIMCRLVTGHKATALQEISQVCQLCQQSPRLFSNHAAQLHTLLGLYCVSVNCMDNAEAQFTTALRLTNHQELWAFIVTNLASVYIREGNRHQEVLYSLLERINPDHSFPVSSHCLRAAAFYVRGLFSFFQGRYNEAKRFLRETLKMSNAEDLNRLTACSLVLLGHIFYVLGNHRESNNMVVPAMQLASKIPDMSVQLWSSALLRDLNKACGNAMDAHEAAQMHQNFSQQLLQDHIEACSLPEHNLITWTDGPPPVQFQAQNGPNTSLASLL
Sequence of UniProt Q13496 (Q13496 whole entry, looked up): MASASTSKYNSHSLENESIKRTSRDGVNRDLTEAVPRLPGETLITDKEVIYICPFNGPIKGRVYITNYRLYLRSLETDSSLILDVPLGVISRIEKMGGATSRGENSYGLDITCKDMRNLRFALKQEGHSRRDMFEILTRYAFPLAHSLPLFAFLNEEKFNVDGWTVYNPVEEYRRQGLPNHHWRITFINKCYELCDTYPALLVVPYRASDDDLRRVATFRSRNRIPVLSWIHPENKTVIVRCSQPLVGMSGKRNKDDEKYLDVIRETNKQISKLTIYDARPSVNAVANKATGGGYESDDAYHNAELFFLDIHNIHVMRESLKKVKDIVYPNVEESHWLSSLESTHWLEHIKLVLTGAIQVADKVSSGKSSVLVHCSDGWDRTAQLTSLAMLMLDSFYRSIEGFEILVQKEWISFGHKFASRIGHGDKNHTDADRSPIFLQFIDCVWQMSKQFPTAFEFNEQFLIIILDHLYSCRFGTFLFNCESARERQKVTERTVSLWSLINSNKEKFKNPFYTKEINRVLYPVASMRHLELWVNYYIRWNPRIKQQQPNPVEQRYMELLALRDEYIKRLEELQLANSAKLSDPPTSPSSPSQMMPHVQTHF
Sequence of UniProt P49321 (P49321 whole entry, looked up): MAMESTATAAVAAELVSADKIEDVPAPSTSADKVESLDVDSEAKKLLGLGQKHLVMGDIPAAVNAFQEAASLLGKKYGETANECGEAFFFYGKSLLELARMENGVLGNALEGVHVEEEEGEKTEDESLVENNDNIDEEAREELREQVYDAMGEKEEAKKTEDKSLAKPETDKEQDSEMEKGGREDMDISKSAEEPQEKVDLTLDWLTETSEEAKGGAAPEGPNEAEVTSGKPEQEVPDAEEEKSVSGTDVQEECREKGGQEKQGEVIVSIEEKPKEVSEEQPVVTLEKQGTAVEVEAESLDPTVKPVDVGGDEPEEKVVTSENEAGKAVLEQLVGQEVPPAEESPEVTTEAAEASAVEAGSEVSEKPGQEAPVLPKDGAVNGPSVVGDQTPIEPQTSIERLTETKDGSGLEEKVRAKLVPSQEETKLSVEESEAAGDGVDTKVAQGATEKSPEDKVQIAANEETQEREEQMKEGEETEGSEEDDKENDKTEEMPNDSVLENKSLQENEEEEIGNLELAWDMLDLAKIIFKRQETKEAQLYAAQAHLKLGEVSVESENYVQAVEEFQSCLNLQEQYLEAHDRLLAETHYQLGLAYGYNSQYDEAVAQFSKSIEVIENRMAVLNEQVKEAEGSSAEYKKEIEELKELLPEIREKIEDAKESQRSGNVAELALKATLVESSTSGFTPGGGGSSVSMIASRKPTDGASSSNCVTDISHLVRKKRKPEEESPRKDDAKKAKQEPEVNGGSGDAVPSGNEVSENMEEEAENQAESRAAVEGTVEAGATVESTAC
Sequence of UniProt Q12851 (Q12851 whole entry): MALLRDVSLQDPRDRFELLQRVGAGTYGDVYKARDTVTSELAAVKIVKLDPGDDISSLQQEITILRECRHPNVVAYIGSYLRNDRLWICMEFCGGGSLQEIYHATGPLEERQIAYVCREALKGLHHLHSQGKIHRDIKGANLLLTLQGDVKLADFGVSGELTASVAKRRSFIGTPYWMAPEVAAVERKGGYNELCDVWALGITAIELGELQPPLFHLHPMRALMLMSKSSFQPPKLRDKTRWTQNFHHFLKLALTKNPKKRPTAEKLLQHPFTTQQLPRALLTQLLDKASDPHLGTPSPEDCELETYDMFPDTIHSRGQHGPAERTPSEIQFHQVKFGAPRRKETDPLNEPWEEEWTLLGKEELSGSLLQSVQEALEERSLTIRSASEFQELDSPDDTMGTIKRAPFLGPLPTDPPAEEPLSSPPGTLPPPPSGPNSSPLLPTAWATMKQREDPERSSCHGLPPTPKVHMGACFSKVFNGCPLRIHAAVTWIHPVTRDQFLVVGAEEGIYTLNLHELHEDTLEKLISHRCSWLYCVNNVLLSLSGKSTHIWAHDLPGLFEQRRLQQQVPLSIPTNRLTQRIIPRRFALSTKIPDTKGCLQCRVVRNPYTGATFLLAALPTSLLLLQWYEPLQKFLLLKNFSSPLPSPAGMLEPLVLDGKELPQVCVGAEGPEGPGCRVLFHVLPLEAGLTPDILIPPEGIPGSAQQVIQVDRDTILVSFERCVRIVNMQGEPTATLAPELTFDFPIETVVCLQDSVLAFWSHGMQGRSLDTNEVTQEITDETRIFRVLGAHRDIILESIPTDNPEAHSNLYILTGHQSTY

Target	probe-labelled cysteine peptide fold change (10 µM)	probe-labelled cysteine peptide fold change (50 µM)
MT1E_P04732_50_CAQGCVCK<|>MT1F_P04733_50_CAQGCVCK<|>MT1B_P07438_50_CAQGCVCK<|>MT1L_Q93083_50_CAQGCVCK (UniProt Q93083+P07438+P04733+P04732)	-0.000901	0.116
MAP1S_Q66K74_841_HDPLPDPLKVPPPLPDPSSICMVDPEMLPPK (UniProt Q66K74)	-0.202	–
LYAR_Q9NX58_30_NCECLSCIDCGK (UniProt Q9NX58)	-0.0598	-0.0603
MDN1_Q9NU22_3690_LLGSQLLACTLSHNTLFGEAPSDLMVKPDGPYDFYQHPNVPEAR (UniProt Q9NU22)	0.00494	0.105
MAN2C1_Q9NTJ4_29_FVSPLYFTDCNLR (UniProt Q9NTJ4)	0.111	–
NCAPG2_Q86XI2_776_NRECLLSAPR (UniProt Q86XI2)	-0.0525	-0.00285
MIA3_Q5JRA6_1513_AGLEDECK (UniProt Q5JRA6)	0.0174	–
MCM3AP_O60318_439_SESTDSLGGLSPSEVTAIQCK (UniProt O60318)	-0.0427	-0.262
MRPL38_Q96DV4_290_QDQPIDFSEDARPSPCYQLAQR (UniProt Q96DV4)	-0.028	–
MTA3_Q9BTC8_109_CSVALLNETESVLSYLDK (UniProt Q9BTC8)	0.851	–
MIS18A_Q9NYP9_85_AQLEEEAAAAEERPLVFLCSGCR (UniProt Q9NYP9)	-0.0813	–
MIF4GD_A9UHW6_150_EEEVDCLVLQLHR (UniProt A9UHW6)	0.222	–
NASP_P49321_568_LGEVSVESENYVQAVEEFQSCLNLQEQYLEAHDR (UniProt P49321)	-0.127	0.217
LYST_Q99698_3649_LCYVQSLAGHK (UniProt Q99698)	0.0365	-0.124
MTHFS_P49914_180_EQICLQVPVNENDMK (UniProt P49914)	-0.00999	–
MOV10_Q9HCE1_650_LVSAQFPIDHFTHIFIDEAGHCMEPESLVAIAGLMEVK (UniProt Q9HCE1)	0.00257	–
MYH9_P35579_671_CIIPNHEKK (UniProt P35579)	-0.608	-0.373
MTM1_Q13496_242_CSQPLVGMSGKR (UniProt Q13496)	-0.862	-0.255

Target	probe-labelled cysteine peptide fold change (10 µM)	probe-labelled cysteine peptide fold change (50 µM)
MAU2_Q9Y6X3_145_AIQISQQTPYWHCR (UniProt Q9Y6X3)	-0.167	0.0177
LYPLA2_O95372_213_TYPGVMHSSCPQEMAAVK (UniProt O95372)	0.0451	–
MYCBP2_O75592_4406+4413_NEEHCLPCLHGCDK (UniProt O75592)	-0.0669	–
MYH3_P11055_1412_CASLEK<|>MYH1_P12882_1415_CASLEK<|>MYH8_P13535_1414_CASLEK<|>MYH2_Q9UKX2_1417_CASLEK<|>MYH13_Q9UKX3_1415_CASLEK<|>MYH4_Q9Y623_1415_CASLEK (UniProt Q9Y623+Q9UKX3+Q9UKX2+P13535+P12882+P11055)	0.356	0.307
MTA2_O94776_209_ALDCSSSIR (UniProt O94776)	-0.025	–
MYH9_P35579_896_LQLQEQLQAETELCAEAEELRAR (UniProt P35579)	-0.566	-0.0747
MINK1_Q8N4C8_129_EDCIAYICR (UniProt Q8N4C8)	0.00524	–
MRC2_Q9UBG0_213_EDGHLWCATTQDYGKDER (UniProt Q9UBG0)	-0.0873	-0.0151
MGST3_O14880_56_YKVEYPIMYSTDPENGHIFNCIQR (UniProt O14880)	0.0746	-0.113
MAP4K2_Q12851_302_ASDPHLGTPSPEDCELETYDMFPDTIHSR (UniProt Q12851)	-0.0289	-0.161
METTL18_O95568_48_CSAEQFDLPQDHLWEHK (UniProt O95568)	-0.285	–
MBTPS2_O43462_386_SSSSSFCIIPSLETHTR (UniProt O43462)	-0.0619	–
MRM3_Q9HC36_309_ASDHGWVCDQR (UniProt Q9HC36)	0.135	-0.1
NADK2_Q4G0N4_311_SSGLNLCTGTGSK (UniProt Q4G0N4)	-0.0288	-0.0319
NAA25_Q14CX7_339_SQGCNDEYK (UniProt Q14CX7)	0.0881	-0.0602
MCM2_P49736_624_CTVIAAANPIGGR (UniProt P49736)	0.0682	0.0292
LSS_P48449_484_LCDAVAVLLNMR (UniProt P48449)	-0.0996	-0.128
MRTO4_Q9UKD2_176_RGVVTLLSDYEVCK (UniProt Q9UKD2)	0.091	-0.0317
